# Laboratory results as given in PMC7862700, “An all-to-all approach to the identification of sequence-specific readers for epigenetic DNA modifications on cytosine”.
# Assays:
# Test in all cases: DAPPL (digital affinity profiling via proximity ligation, sequencing); 10 mM Tris-HCl pH 7.5, 50 mM NaCl, 1 mM DTT, 4% glycerol, room temperature, 30 min; GST-TFs on glutathione beads, 16-mer random dsDNA library, 0.1% formaldehyde crosslink after washing; high values mean tight binding
# Details in all cases: protein: recombinant; tags: N-terminal GST; dsDNA, one strand shown
# [1] = target: T1, GABPA (Homo sapiens, UniProt Q06546 1-454)
# T1 sequence: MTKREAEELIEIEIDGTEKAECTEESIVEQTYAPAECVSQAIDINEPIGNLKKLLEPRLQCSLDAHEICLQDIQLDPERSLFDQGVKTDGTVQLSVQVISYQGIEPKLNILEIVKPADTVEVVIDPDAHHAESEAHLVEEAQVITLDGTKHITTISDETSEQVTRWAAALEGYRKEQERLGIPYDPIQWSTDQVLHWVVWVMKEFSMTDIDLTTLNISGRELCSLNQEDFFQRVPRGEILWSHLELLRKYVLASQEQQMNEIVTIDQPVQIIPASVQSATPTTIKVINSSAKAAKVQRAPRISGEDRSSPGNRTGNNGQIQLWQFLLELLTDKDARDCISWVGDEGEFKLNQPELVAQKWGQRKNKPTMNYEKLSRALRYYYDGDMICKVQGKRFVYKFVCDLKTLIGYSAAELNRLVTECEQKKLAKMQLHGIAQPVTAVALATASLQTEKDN
# Procedure, shortened: (§1)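 Human transcription factors fused to GST were expressed in yeast, captured on glutathione beads, given DNA barcodes and pooled with a GST-only negative control. Pools were incubated with 200 nmole of a 16-mer random double-stranded DNA library in Tris/NaCl/DTT/glycerol buffer at room temperature for 30 min. They were then washed, crosslinked with 0.1% formaldehyde, proximity-ligated (BsaI/T4 ligase, 1 h, 37 °C), PCR-amplified and sequenced on an Illumina NextSeq500. Binding signal is each 6-mer's read frequency for a factor divided by its frequency for the GST control.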
# [2] = target: ELF1 (Homo sapiens, UniProt P32519 1-619)
# Procedure, shortened: as §1
# [3] = target: SPIB (Homo sapiens, UniProt Q01892 1-262)
# Procedure, shortened: as §1
# [4] = target: T2, ELK3 (Homo sapiens, UniProt P41970 1-407)
# T2 sequence: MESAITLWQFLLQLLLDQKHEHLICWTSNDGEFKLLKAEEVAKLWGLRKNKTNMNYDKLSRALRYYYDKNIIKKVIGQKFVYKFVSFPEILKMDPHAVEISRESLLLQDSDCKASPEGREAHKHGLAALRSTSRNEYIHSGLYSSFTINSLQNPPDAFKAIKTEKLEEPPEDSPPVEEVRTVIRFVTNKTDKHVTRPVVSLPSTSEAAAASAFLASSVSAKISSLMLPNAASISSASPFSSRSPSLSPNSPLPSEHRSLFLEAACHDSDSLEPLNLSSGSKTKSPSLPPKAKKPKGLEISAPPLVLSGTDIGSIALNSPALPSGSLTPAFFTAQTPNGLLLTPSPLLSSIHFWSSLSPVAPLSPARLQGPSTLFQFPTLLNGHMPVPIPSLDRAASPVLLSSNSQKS
# Procedure, shortened: as §1
# [5] = target: T3, SPIC (Homo sapiens, UniProt Q8N5J4 1-248)
# T3 sequence: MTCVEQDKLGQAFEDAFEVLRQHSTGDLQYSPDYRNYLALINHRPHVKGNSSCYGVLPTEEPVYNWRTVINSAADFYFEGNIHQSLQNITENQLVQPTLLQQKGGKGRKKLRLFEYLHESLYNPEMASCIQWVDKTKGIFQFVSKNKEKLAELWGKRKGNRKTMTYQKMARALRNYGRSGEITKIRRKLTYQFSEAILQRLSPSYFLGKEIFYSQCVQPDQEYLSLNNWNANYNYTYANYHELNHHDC
# Procedure, shortened: as §1
# [6] = target: T4, ELK4 (Homo sapiens, UniProt P28324-2 1-405)
# T4 sequence: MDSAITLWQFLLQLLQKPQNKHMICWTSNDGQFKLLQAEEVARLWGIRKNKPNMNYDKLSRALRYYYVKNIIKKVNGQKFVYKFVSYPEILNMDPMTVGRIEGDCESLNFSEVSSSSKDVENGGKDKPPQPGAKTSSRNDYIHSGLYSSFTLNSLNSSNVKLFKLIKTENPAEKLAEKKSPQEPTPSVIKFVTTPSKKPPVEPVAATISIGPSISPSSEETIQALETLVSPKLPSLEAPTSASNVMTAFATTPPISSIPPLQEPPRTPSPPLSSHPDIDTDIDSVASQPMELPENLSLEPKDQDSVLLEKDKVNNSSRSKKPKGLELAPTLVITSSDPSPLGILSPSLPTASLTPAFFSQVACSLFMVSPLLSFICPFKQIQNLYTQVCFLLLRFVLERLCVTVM
# Procedure, shortened: as §1
# [7] = target: ETV1 (Homo sapiens, UniProt P50549 1-477)
# Procedure, shortened: as §1
# [8] = target: T5, ERF (Homo sapiens, UniProt P50548 1-548)
# T5 sequence: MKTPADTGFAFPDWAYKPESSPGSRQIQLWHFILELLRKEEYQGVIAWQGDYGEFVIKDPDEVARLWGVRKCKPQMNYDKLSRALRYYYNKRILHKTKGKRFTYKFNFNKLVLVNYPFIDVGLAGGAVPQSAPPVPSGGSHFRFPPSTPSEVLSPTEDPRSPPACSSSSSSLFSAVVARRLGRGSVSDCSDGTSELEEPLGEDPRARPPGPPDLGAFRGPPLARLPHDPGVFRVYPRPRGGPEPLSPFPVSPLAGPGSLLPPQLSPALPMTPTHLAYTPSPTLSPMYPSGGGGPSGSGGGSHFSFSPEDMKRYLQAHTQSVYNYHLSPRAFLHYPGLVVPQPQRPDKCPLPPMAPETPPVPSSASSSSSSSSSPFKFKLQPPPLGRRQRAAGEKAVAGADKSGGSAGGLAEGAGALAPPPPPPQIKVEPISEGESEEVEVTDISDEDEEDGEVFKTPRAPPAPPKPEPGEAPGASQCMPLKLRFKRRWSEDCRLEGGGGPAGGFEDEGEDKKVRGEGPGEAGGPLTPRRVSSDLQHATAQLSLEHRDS
# Procedure, shortened: as §1
# [9] = target: T6, ETV3L (Homo sapiens, UniProt Q6ZN32 1-361)
# T6 sequence: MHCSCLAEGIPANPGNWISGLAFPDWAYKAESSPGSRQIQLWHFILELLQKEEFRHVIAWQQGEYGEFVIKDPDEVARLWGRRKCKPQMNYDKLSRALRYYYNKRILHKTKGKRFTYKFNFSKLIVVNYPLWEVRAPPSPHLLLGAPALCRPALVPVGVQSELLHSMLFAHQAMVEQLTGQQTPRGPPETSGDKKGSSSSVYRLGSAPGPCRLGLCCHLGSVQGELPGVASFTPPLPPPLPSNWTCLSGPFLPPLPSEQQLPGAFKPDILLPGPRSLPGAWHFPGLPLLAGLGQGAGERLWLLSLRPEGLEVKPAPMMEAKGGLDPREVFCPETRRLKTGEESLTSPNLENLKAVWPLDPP
# Procedure, shortened: as §1
# [10] = target: T7, SPDEF (Homo sapiens, UniProt O95238 1-335)
# T7 sequence: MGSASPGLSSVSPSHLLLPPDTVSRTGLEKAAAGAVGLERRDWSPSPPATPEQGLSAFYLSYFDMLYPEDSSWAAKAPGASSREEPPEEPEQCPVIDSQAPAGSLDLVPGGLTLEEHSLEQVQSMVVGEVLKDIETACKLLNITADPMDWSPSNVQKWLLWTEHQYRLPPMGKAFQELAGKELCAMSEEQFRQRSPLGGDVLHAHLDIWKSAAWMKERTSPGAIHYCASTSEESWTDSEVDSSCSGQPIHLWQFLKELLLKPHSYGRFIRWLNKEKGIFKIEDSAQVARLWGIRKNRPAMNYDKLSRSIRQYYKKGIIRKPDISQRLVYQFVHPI
# Procedure, shortened: as §1
# [11] = target: T8, ETV7 (Homo sapiens, UniProt Q9Y603 1-341)
# T8 sequence: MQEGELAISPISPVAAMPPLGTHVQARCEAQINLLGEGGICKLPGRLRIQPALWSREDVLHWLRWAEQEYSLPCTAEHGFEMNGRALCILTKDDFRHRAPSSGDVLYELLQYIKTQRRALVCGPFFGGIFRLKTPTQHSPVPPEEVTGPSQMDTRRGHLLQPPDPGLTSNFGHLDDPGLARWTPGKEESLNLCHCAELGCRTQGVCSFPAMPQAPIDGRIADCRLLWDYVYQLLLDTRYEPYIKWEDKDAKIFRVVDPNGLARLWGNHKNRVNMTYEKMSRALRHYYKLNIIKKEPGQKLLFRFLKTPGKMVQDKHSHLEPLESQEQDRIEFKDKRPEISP
# Procedure, shortened: as §1
# [12] = target: T9, ELK1 (Homo sapiens, UniProt P19419 1-428)
# T9 sequence: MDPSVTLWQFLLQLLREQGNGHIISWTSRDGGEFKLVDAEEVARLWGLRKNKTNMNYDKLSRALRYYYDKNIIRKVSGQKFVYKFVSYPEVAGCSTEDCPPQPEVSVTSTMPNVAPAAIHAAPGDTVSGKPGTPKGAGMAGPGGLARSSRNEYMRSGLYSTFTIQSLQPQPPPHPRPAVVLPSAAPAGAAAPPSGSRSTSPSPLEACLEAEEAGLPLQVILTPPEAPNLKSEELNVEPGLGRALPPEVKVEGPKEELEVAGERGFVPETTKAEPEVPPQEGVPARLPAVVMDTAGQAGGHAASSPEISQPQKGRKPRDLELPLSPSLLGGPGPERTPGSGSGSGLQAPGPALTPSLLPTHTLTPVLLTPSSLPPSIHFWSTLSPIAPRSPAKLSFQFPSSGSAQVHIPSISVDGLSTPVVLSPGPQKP
# Procedure, shortened: as §1
# [13] = target: T10, ELF3 (Homo sapiens, UniProt P78545 1-371)
# T10 sequence: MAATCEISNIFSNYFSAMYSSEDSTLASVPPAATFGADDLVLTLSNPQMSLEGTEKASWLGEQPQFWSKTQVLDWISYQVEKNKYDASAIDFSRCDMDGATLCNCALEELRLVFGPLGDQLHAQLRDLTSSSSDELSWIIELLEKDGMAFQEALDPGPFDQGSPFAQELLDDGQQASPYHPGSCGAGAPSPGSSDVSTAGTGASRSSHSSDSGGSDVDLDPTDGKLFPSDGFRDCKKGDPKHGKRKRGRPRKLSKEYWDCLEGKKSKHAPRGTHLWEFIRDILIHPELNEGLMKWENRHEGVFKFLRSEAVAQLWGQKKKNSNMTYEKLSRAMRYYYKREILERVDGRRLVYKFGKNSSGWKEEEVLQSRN
# Procedure, shortened: as §1
# [14] = target: CRX (Homo sapiens, UniProt O43186 1-299)
# Procedure, shortened: as §1
# [15] = target: T11, ETV2 (Homo sapiens, UniProt O00321 1-342)
# T11 sequence: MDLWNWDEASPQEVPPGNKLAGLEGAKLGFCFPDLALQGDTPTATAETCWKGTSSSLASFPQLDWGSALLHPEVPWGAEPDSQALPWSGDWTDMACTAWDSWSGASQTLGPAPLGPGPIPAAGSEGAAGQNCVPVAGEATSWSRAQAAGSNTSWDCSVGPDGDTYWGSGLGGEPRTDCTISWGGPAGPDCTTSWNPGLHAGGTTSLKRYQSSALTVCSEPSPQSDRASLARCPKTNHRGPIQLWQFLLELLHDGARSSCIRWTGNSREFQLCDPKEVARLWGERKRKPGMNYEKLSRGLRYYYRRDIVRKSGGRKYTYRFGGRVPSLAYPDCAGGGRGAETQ
# Procedure, shortened: as §1
# ELF1, sequence (P32519 whole entry): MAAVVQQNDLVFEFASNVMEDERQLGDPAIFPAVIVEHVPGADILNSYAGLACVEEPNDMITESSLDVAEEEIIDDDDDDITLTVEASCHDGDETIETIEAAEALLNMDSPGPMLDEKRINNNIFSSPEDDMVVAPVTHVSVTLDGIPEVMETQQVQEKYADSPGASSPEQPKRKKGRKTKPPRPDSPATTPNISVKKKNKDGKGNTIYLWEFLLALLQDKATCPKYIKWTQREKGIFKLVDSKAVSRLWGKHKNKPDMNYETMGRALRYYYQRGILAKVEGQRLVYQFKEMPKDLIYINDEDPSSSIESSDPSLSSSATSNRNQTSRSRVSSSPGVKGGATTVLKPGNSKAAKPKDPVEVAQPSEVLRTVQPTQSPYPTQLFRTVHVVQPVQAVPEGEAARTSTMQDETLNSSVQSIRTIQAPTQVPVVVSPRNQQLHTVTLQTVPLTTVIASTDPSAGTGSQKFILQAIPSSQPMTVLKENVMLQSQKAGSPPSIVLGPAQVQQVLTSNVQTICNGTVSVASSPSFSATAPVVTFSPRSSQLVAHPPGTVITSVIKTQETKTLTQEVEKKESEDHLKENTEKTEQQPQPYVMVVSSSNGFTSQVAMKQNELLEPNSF
# CRX, sequence (O43186 whole entry): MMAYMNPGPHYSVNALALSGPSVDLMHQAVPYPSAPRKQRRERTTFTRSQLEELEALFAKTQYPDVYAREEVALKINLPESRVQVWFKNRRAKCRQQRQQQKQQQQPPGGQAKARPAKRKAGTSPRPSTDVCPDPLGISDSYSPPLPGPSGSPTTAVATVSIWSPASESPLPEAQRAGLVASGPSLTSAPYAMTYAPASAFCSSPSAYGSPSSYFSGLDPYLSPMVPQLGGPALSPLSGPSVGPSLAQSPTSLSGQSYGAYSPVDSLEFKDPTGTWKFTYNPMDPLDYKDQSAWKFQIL
# ETV1, sequence (P50549 whole entry): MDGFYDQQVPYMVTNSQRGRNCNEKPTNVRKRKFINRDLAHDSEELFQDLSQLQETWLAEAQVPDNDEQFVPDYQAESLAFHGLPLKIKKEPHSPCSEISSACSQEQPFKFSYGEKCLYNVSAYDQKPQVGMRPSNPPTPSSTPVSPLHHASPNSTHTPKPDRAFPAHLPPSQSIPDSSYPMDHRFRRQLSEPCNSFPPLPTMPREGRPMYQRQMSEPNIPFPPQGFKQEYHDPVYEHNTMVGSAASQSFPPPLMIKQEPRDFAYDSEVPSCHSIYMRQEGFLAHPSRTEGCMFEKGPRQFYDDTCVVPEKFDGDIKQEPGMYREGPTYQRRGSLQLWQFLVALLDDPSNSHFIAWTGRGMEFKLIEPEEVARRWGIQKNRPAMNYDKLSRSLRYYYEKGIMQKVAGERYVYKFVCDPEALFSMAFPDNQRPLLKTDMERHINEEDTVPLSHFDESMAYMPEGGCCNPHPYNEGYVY
# SPIB, sequence (Q01892 whole entry): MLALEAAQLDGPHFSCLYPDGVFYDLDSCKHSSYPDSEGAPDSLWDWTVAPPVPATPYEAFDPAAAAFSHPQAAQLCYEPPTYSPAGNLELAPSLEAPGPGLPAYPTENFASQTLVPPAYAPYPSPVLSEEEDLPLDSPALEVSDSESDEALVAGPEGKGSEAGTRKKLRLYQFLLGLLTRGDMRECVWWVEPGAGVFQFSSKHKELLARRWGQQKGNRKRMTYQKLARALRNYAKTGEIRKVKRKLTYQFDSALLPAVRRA
sequence,measurement,setting,value
CCACGT,binding signal,[1],"1.09 fold enrichment (6-mer frequency, TF over GST control)"
same,binding signal,[2],"1.04 fold enrichment (6-mer frequency, TF over GST control)"
same,binding signal,[3],"1.03 fold enrichment (6-mer frequency, TF over GST control)"
same,binding signal,[4],"1.05 fold enrichment (6-mer frequency, TF over GST control)"
same,binding signal,[5],"1.09 fold enrichment (6-mer frequency, TF over GST control)"
same,binding signal,[6],"1.01 fold enrichment (6-mer frequency, TF over GST control)"
same,binding signal,[7],"1.01 fold enrichment (6-mer frequency, TF over GST control)"
same,binding signal,[8],"1.07 fold enrichment (6-mer frequency, TF over GST control)"
same,binding signal,[9],"1.04 fold enrichment (6-mer frequency, TF over GST control)"
same,binding signal,[10],"1.02 fold enrichment (6-mer frequency, TF over GST control)"
same,binding signal,[11],"1.06 fold enrichment (6-mer frequency, TF over GST control)"
GATCAC,binding signal,[12],"1.01 fold enrichment (6-mer frequency, TF over GST control)"
same,binding signal,[2],"1.02 fold enrichment (6-mer frequency, TF over GST control)"
same,binding signal,[4],"1.16 fold enrichment (6-mer frequency, TF over GST control)"
same,binding signal,[5],"1.01 fold enrichment (6-mer frequency, TF over GST control)"
same,binding signal,[13],"1.04 fold enrichment (6-mer frequency, TF over GST control)"
same,binding signal,[14],"1.09 fold enrichment (6-mer frequency, TF over GST control)"
same,binding signal,[10],"1 fold enrichment (6-mer frequency, TF over GST control)"
GTTCGT,binding signal,[5],"1.12 fold enrichment (6-mer frequency, TF over GST control)"
same,binding signal,[15],"1.05 fold enrichment (6-mer frequency, TF over GST control)"
same,binding signal,[8],"1.12 fold enrichment (6-mer frequency, TF over GST control)"
AGGTGT,binding signal,[5],"1.02 fold enrichment (6-mer frequency, TF over GST control)"
same,binding signal,[13],"1.05 fold enrichment (6-mer frequency, TF over GST control)"
